Source: PubChem BioAssay AID623911 (Vanderbilt High Throughput Screening Facility, 2012)
The whole screen tested about 2,100 compounds, of which about 770 (37%) were called active.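 How the source made its calls: active means by-eye trace score of 1 for enhancers or -1 for inhibitors, so actives lie on both sides (some results past the limit were not filed as active); inactive means score 0, or 3 fluorescent, or 4 baseline rise.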 The list shows a part of the results.

Biological target: G protein-activated inward rectifier potassium channel 2 (Homo sapiens) + G protein-activated inward rectifier potassium channel 1 (Homo sapiens) (UniProt P48051+P48549)
Sequence (P48051 whole entry, looked up): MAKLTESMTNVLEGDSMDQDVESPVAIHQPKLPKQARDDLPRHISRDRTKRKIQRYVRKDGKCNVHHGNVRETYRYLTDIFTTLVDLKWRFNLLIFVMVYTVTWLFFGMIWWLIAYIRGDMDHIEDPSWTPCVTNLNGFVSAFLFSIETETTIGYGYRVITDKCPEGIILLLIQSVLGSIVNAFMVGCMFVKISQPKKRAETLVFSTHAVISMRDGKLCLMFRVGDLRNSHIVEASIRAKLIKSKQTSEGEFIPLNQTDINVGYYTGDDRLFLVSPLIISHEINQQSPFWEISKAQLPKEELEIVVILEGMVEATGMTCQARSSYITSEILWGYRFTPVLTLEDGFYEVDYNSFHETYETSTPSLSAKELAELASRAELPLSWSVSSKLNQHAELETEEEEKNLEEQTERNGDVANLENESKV
Sequence (P48549 whole entry, looked up): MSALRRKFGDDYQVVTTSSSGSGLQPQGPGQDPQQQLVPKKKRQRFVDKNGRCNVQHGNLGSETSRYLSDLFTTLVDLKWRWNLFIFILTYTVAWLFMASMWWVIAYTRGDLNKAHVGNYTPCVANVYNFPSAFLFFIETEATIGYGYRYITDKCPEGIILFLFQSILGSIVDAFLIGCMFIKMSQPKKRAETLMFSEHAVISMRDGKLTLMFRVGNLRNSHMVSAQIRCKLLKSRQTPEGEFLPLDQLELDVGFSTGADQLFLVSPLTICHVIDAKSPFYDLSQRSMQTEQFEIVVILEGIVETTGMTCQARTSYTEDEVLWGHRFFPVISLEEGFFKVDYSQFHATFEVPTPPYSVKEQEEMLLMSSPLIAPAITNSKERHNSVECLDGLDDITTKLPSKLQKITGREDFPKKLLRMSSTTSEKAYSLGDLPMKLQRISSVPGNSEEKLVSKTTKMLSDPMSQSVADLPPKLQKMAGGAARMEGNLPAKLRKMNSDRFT
Experiment: GIRK1/2 thallium flux modulators, retest, confirmation, cell-based, HEK293 rmGlu8/hGIRK1/2, FluoZin-2 (AID 623911)
Settings: HEK293 rmGlu8/hGIRK1/2, thallium flux FluoZin-2; actives lie on both sides; glutamate co-added at its EC20 level

Structure (SMILES) | manual score
Cn1c(N2CCCC2)nc2c1c(=O)n(Cc1ccc(Cl)cc1)c(=O)n2C | -0.5 (inactive)
O=c1[nH]c2ccc(Cl)cc2c(=O)n1Cc1ccco1 | 0 (inactive)
O=C(CCCc1nc(-c2ccc(Cl)cc2)no1)N1CCOCC1 | 0 (inactive)
CCN(CC)CCN1C(=O)c2oc3ccccc3c(=O)c2C1c1ccccc1 (configuration not stated) | 0 (inactive)
Cc1ccc(NC(=O)CSc2nccn2C)cc1S(=O)(=O)N1CCOCC1 | 0 (inactive)
O=C(c1cc(-c2ccccc2)on1)N1CCCC1 | 0 (inactive)
CCN1c2ccccc2-c2nc3ccccc3n2C1c1ccco1 (configuration not stated) | 0 (inactive)
N#CC(C#N)=C1C=C2C=C(N3CCCCCC3)CCC2CC1 (configuration not stated) | 3 (inactive)
COc1ccc(/C=N\NC(=S)SCN2C(=O)C3CCC(C)(C2=O)C3(C)C)cc1 (configuration not stated) | 1 (active)
N#CCSc1nc2ccc(N3CCOCC3)cc2c(=O)n1CCc1ccccc1 | 0 (inactive)
N#Cc1ccc(-c2csc(NC3=NCCCCC3)n2)cc1 | -1 (active)
Cc1ccc2c(Cl)cc(Cl)c(OCC(=O)NCc3ccco3)c2n1 | 1 (active)
O=C1CN(C(=O)CSc2nc3ccccc3c(=O)n2Cc2ccc(F)cc2)c2ccccc2N1 | 0.5 (inactive)
FC(F)(F)Oc1ccc(NC(=S)NCc2ccccc2)cc1 | 0 (inactive)
CCNC(=S)N/N=C(\C)c1ccc(Cl)s1 | 0 (inactive)
CC1(C)CC(=O)C2=C(C1)OC(/N=C/N1CCOCC1)=C(C#N)C2c1ccccc1 (configuration not stated) | -1 (active)
Cc1cccc(CSc2cccc3cccnc23)c1 | 0 (inactive)
Cc1cccc(NC(=S)NNC(=O)c2csc(C(C)C)c2)c1 | 1 (active)
Cc1ccc(OCC(=O)Nc2ccc(C)c(S(=O)(=O)N3CCCCC3)c2)c([N+](=O)[O-])n1 | 1 (active)
CCOc1ccc(-c2nc(-c3ccncc3)no2)cc1OCC | 0.5 (inactive)
COc1cccc(NC(=O)NCCCSC2CCCCC2)c1 | 1 (active)
CCCC(=O)n1nc(-c2ccccc2)nc1N | 0 (inactive)

Structure (SMILES) | manual score
O=C(Nc1nc2ccccc2s1)c1cc(-c2ccccc2)nn1-c1ccccc1 | 0 (inactive)
CC(C)n1c(CCC(=O)O)ccc1-c1ccccc1 | 0 (inactive)
C=CCN(CC=C)C(=S)NC(=O)c1ccc(-c2ccccc2)cc1 | 1 (active)
N#C/C(=C/c1ccc(N2CCOCC2)o1)c1nc2ccccc2[nH]1 | 3 (inactive)
CC1CC(C)CN(CCCn2c(=S)[nH]c3ccccc3c2=O)C1 (configuration not stated) | -0.5 (inactive)
C/C(=N/NC(=O)c1ccncc1)c1cc2ccc(O)cc2oc1=O | 0 (inactive)
O=S(=O)(Nc1ccc(S(=O)(=O)Nc2cccc3ccccc23)cc1)c1ccccc1 | 0 (inactive)
Cc1cc(C(=O)OCC(=O)Nc2ccc(F)cc2)c(C)o1 | 0 (inactive)
COc1ccc(C(=O)NC(=S)N2CCC(C)CC2)cc1 | 1 (active)
COc1cc(C(=O)NC2CC3CCCC(C2)N3CC(=O)Nc2ccccc2)cc(OC)c1OC (configuration not stated) | -1 (active)
CN1CCN(CC(=O)N2c3ccccc3C(C)(c3ccc(Cl)cc3)CC2(C)C)CC1 (configuration not stated) | -1 (active)
Fc1ccccc1NC(=S)NN(Cc1ccccc1)c1ccccc1 | -1 (active)
COc1ccc2[nH]c(C)c(C(=O)CN3CC(C)OC(C)C3)c2c1 (configuration not stated) | 0 (inactive)
CCOC(=O)CSC1=C(C#N)C(=O)NC(c2ccc(OC)c(OC)c2)S1 (configuration not stated) | 0 (inactive)
COC(=O)c1sccc1NC(=O)CSc1ccccc1NS(=O)(=O)c1ccc(Cl)cc1 | 0 (inactive)
S=c1[nH]cnc2scc(-c3ccccc3)c12 | 1 (active)
Cc1cc([N+](=O)[O-])ccc1-c1ccc(C2Nc3ccccc3C(=O)N2O)o1 (configuration not stated) | 0 (inactive)
O=C(Nc1ccc(F)cc1)c1cccc2c1C(=O)N(Cc1ccccn1)C2 | 0 (inactive)
Cc1ccsc1/C=N/NC(=O)c1sccc1C | 0 (inactive)
CCN(CC)c1ccc(C(=O)NC(=S)N2CCN(Cc3ccc4c(c3)OCO4)CC2)cc1 | 0 (inactive)
CCOC(=O)c1ccccc1NC(=O)CSc1nnc(Cc2cccn2C)n1-c1ccc(C)cc1 | -1 (active)
COC(=O)c1ccc(CSc2nc3c(c(=O)n2-c2ccc(F)cc2)SCC3)o1 | 0 (inactive)

Structure (SMILES) | manual score
Cc1ccccc1Cn1cc(NC(=O)c2nc3ncccn3n2)cn1 | 0 (inactive)
CC(=O)c1cccc(NC(=O)C2CCCN2S(=O)(=O)c2cccc3cccnc23)c1 (configuration not stated) | 0 (inactive)
CC(Oc1ccc(Cl)cc1)C(=O)N/N=C/c1ccsc1 (configuration not stated) | 1 (active)
Cc1ccccc1-c1nc(CS(=O)(=O)CC(=O)NCCCN2CCCC2)c(C)o1 | -1 (active)
C=CCN(CC=C)C(=S)NC(=O)c1ccc([N+](=O)[O-])cc1 | 1 (active)
Cn1c(-c2ccc(-c3ccccc3)cc2)c[nH]c1=S | 0 (inactive)
CCOC(=O)C1=C(C)NC2=C(C(=O)C(C(=O)OCC)C(c3ccccc3OC)C2)C1c1ccccn1 (configuration not stated) | 0 (inactive)
CCOC(=O)CSc1cc(CSc2ccccc2)nc(-c2ccccc2)n1 | 0 (inactive)
CCOC(=O)Cn1c(=O)oc2cc(S(=O)(=O)NCCCc3ccccc3)ccc21 | 0 (inactive)
COc1cccc(NC(=O)Nc2cccs2)c1 | 1 (active)
CCCN(CC1CC1)C(=S)Nc1ccc(Oc2ccccc2)cc1 | 1 (active)
O=C(NCc1ccccc1)c1ccc2c(=O)n(CCCN3CCCC3=O)c(=S)[nH]c2c1 | 0 (inactive)
Oc1ccc2ccc3cccc[n+]3c2c1 | 3 (inactive)
CCOC(=O)C(Cc1ccccc1)NC(=O)Cn1nnc(-c2ccccc2)n1 (configuration not stated) | 1 (active)
N/C(=N/O)c1nc(N2CCCC2)nc(N(c2ccccc2)c2ccccc2)n1 | -1 (active)
O=[n+]1c2c(n([O-])c3cc(F)c(N4CCCC4)cc31)CCC2 | 3 (inactive)
O=C(C1CCN(c2ncnc3c2sc2cccc(F)c23)CC1)N1CCOCC1 | 0 (inactive)
Cc1cc2c(cc1C)C(=O)NC(C)(C)C2 | 0 (inactive)
CCc1c(O)nc(SCC(=O)Nc2ccc(OC)cc2)n(C2CCCCC2)c1=O | 0 (inactive)
OC(c1ccccc1)C1CN(Cc2ccccc2)CCC1(O)c1ccccc1 (configuration not stated) | -1 (active)
CCC(C)c1ccc(NC(=S)Nc2ccc(OC)c(OC)c2)cc1 (configuration not stated) | 1 (active)
O=C(/C=C/c1ccccc1)NC(NC(=S)Nc1cc(Cl)ccc1Cl)C(Cl)(Cl)Cl (configuration not stated) | 1 (active)

Structure (SMILES) | manual score
CC1CCC/C(=N\NC(=O)COc2ccc(Cl)cc2Cl)C1 (configuration not stated) | 1 (active)
CC(Nc1nc(N2CCCC2)nc2ccccc12)c1ccccc1 (configuration not stated) | -1 (active)
S=C(Nc1ccccc1)Nc1cc(Cl)ccc1Oc1ccccc1 | 0 (inactive)
Cc1ccc(-c2nnc(SCC(=O)Nc3ccc4c(c3)OCCO4)n2N)cc1 | 0 (inactive)
O=C(NC(=S)N1CCc2ccccc21)c1ccccc1 | 1 (active)
CCOc1ccc(-c2nc(-c3ccc(OC)c(OC)c3)no2)cc1OCC | 0 (inactive)
CCOc1ccccc1C1CC(=O)NC(SCC)=C1C#N (configuration not stated) | 0 (inactive)
CCCCc1cc(=O)oc2cc(C)cc(O)c12 | -1 (active)
O=C(NC(=S)Nc1ccc(Cl)cn1)c1cccs1 | 0.5 (inactive)
O=c1cc(Cn2ccnc2)c2cc3c(cc2o1)CCC3 | 0 (inactive)
CCOc1ccc(-n2c(SCc3nc(-c4cccs4)no3)nnc2-c2ccncc2)cc1 | 0 (inactive)
COc1ccc(CNC(=O)C(C#N)c2nc3ccccc3nc2N2CCCC2)cc1 (configuration not stated) | 3 (inactive)
COc1cc(C)nc(N(Cc2ccccc2)S(=O)(=O)c2ccccc2)n1 | -1 (active)
COc1ccc(C2c3ccc4ccccc4c3Oc3ncn(CCN4CCOCC4)c(=N)c32)cc1 (configuration not stated) | -1 (active)
Cc1ccc(N2C(=S)N=C(Nc3ccccc3C)C23CCOC(C)(C)C3)cc1 (configuration not stated) | 1 (active)
O=C(COc1ccccc1)NC(=S)N1CCc2ccccc21 | 1 (active)
CC(=O)c1c(C)[nH]c(C(=O)COc2cc(C)cc(C)c2)c1C | 0 (inactive)
Cc1ccc(-c2cc(-c3n[nH]c(=S)o3)c3ccccc3n2)cc1 | 0 (inactive)
COc1ccccc1OCC(O)Cn1c(=N)n(Cc2ccccc2)c2ccccc21 (configuration not stated) | -1 (active)
CC(c1ccccc1)n1c(SCC(=O)N2CC(=O)Nc3ccccc32)nc2ccccc2c1=O (configuration not stated) | 0 (inactive)
COc1cc(NC(=O)c2ccc(C)cc2)c(OC)cc1NC(=O)CN1CCCCC1 | 0 (inactive)
Cc1ccc(-c2nnn(CC(=O)NC3CC4CCC3C4)n2)cc1 (configuration not stated) | 1 (active)

Structure (SMILES) | manual score
COc1ccc(C(=O)Nc2ccccc2)cc1S(=O)(=O)Nc1cc(C)on1 | 0 (inactive)
CCOc1cc(C(=O)NCc2ccncc2)cc(OCC)c1OCC | 0 (inactive)
Cc1cc(C)c(NC(=O)/C(=C/c2ccco2)c2ccccc2)c(C)c1 | 0 (inactive)
Cc1ccc(C(=O)NNC(=S)Nc2cccc3ccccc23)s1 | 0 (inactive)
Cc1cc(C)c(-n2c(C)cc(/C=C3/NC(=O)NC3=O)c2C)c(C)c1 | -1 (active)
COc1ccc(-c2c3c([nH]c(=S)c2C#N)CCC3)cc1 | 0 (inactive)
Cc1[nH]n(-c2cccc3ccccc23)c(=O)c1/C=N/c1sc2c(c1C#N)CCC2 | 1 (active)
S=C(Nc1ccccc1Oc1ccccc1)Nc1cccc(Cl)c1Cl | 1 (active)
Cc1ccc(C(=O)NNC(=S)NC(=O)c2ccc(Cl)cc2Cl)cc1 | 0.5 (inactive)
O=C(O/N=C\c1ccc(N2CCCCC2)c([N+](=O)[O-])c1)c1c(F)cccc1F | 0 (inactive)
COc1cc(NC(=O)CCn2c(=O)[nH]c3ccsc3c2=O)cc(OC)c1 | 0 (inactive)
Cc1oc(-c2cccc(Cl)c2)nc1CN1CCCC(C(=O)NCc2ccco2)C1 (configuration not stated) | -1 (active)
CC/C(=N\NC(=S)Nc1ccc(OC)cc1)c1ccc(OC(F)F)cc1 | 0 (inactive)
NC(=O)SCC(=O)Nc1ccc(Cl)cc1 | 1 (active)
CCc1ccc(NCc2cc3c(C)nn(-c4ccccc4)c3[nH]c2=O)cc1 | 0 (inactive)
CCCc1ccc(OCC(=O)NNC(=S)NC(=O)c2ccco2)cc1 | 1 (active)
COC(=O)c1c(NS(=O)(=O)c2cccs2)sc2c1CCCC2 | 1 (active)
COc1ccccc1NC(=O)c1cc(C(=O)Nc2ccccc2OC)cc(N2C(=O)CCC2=O)c1 | 0 (inactive)
CCNC(=S)NNC(=O)c1cccn(Cc2ccc(Cl)cc2)c1=O | 0 (inactive)
